The sample as a whole holds a higher share of hits than the screen did.
HT1080 IDH1KD tx = toxicity to HT-1080 IDH1 knockdown cells (counter line); HT-1080 IDH1 knockdown viability, ATP luminescence, 48 h; 360,000 tested, 2% active; Potency, µM (series often up to 46.1 µM), inactives show at the top dose activity, negative = toxicity, most hits filed as cytotoxic;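 further: potency means the concentration at half of the fitted maximal effect; 0% = DMSO wells and -100% = cell-free medium wells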
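After a 2 h attachment period, IDH1KD HT-1080 cells took pin-transferred compound for 48 h at 37 °C; ATP-based luminescence after 10 min room-temperature reagent incubation reported viability.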
DT40 TDP1 no CPT = qHTS for Inhibitors of human tyrosyl-DNA phosphodiesterase 1 (TDP1): qHTS in cells in absence of CPT; DT40 Tdp1-/- hTDP1 cells, no CPT, ATP luminescence, 48 h; Potency, µM (top dose mostly 46.2 µM), inactives show at the highest dose activity change, negative = growth inhibition, hits mostly inhibitors; 420,000 tested, 15% active; further: potency means the concentration at half of the fitted maximal effect; nearly all actives have a fitted effect of over 55% in size
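Luminescent ATP content (CellTiter-Glo) served as the growth readout. Knockout chicken DT40 cells expressing human TDP1 were exposed to compounds without camptothecin for a minimum 48 hr at 37 °C.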
HT1080-NT tox = kills 2HG-producing HT-1080-NT fibrosarcoma cells | AID 686970 | 360,000 tested, 1.6% active | Potency, µM (top dose mostly 46.1 µM), for the others: at the top dose activity, negative = less viability, most hits filed as cytotoxic | HT-1080-NT fibrosarcoma viability, CellTiter-Glo ATP luminescence, 48 h;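 further: NT is the 2HG producing partner of a matched IDH1 knockdown line; potency means the concentration at half of the fitted maximal effect; 0% = DMSO-treated cells and -100% = media-only wells without cells; nearly all actives have a fitted effect of over 55% in size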
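Luminescent CellTiter-Glo readout after 48 hours of compound exposure at 37 degrees C defined viability of HT-1080-NT cells. Activity was normalized to DMSO wells and cell-free media wells; concentration-response curves were fitted and assigned curve classes.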
IL1B secr inh = inflammasome signaling inhibition, IL-1 beta readout | AID 743279 | activity change, % at 57.5 µM | THP-1 LPS/ATP IL-1B secretion, AlphaLISA, 16 h; active compounds read low | 360,000 tested, 4.7% active; in the data active means activity change below about -50%; inconclusive means mostly about -30% to -49%
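THP-1 cells pretreated 1 hr with compounds (up to 57.5 uM final), then stimulated with LPS (250 ng/mL final) plus ATP (1.25 mM final); secreted IL-1B measured by AlphaLISA after 16 hr, decreased signal indicating inhibition.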
DT40 TDP1 CPT = DT40-hTDP1 cell growth loss with CPT. chicken DT40 Tdp1-/-;hTDP1 cells + 20 nM CPT, ATP luminescence, 48 h. Potency, µM (highest dose often 46.2 µM), without a hit: at the top dose activity change, negative = growth inhibition, hits mostly inhibitors. 420,000 tested, 12% active. AID 686979; further: potency means the concentration at half of the fitted maximal effect; nearly all actives have a fitted effect of over 55% in size
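Chicken DT40 Tdp1-/- cells complemented with human TDP1, 400 cells/well, exposed to compounds plus 20 nM camptothecin for at least 48 h at 37 C; viability read as ATP content by CellTiter-Glo luminescence.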
ALOX12 inh = blocks human arachidonate 12S-lipoxygenase; P18054; purified 12hLO, xylenol orange hydroperoxide absorbance; Potency, µM (series often up to 108 µM), for inactives: at the top dose activity change, negative = inhibition, usual class: inhibitors; 580,000 tested, 1.1% active; further: potency means the concentration at half of the fitted maximal effect
Target sequence (P18054 whole entry, looked up): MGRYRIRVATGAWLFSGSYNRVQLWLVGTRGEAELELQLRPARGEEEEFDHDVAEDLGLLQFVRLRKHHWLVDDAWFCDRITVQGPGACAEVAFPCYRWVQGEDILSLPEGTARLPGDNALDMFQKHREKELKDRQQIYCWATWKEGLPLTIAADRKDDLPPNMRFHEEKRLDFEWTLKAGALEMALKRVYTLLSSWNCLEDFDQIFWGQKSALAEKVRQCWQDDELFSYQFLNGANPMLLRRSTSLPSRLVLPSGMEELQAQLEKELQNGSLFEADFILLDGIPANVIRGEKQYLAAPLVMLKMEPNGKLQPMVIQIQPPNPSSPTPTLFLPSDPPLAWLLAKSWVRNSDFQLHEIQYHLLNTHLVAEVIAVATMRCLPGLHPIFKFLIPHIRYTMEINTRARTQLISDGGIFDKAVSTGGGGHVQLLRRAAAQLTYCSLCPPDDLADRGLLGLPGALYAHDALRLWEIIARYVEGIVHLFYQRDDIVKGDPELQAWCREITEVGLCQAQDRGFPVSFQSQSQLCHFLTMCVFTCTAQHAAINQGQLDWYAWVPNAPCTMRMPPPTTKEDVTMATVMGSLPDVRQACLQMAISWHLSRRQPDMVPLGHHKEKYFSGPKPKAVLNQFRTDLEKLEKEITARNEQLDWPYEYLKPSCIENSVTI
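Purified human 12hLO at 150 nM in 25 mM Hepes, 0.01% Triton X-100, pH 7.0, preincubated 15 min at room temperature with compound. Reaction started with 40 uM arachidonic acid, 30 min at room temperature. Hydroperoxide measured by Fe-xylenol orange, 573/405 nm absorbance ratio.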
Numbers without * were called inactive; [ ] = remark or other dose. Unless noted, the call rests on the fitted dose curve; in most records, active means well fitted curve in the direction sought with a large enough effect; inconclusive means small, poorly fitted or top-dose-only effect, or another doubt; inactive means no such curve, though single readings can be large; an effect the other way counts as inactive or inconclusive. Unless noted, on the % scale 0 is the no-effect control and ±100 the full control effect.

Screening Cc1ccc(-c2nc3c(Cl)cc(C(F)(F)F)cn3c2Cc2ccccc2C(F)(F)F)cc1 returned HT1080 IDH1KD tx 5%, DT40 TDP1 no CPT -23%, HT1080-NT tox 10%, IL1B secr inh 18, DT40 TDP1 CPT 1% and ALOX12 inh inconclusive.
Screening CC(=O)c1cccc(NS(=O)(=O)c2ccc(-c3ccc(C)cc3)cc2)c1 returned ALOX12 inh -12%.
`CCc1ccc(C=C2SC(=S)N(CCCC(=O)Nc3ccc(C(=O)O)cc3)C2=O)cc1` gave HT1080 IDH1KD tx -29%, DT40 TDP1 no CPT 18µM*, HT1080-NT tox -29%, IL1B secr inh -6, DT40 TDP1 CPT inconclusive and ALOX12 inh inconclusive.
CCOc1ccc(N(CC)S(=O)(=O)N2CCCC(C(=O)Nc3cc(Cl)ccc3OC)C2)cc1 (stereo unspecified) was read as DT40 TDP1 no CPT 18µM*, DT40 TDP1 CPT inconclusive and ALOX12 inh -14%.
`FC(F)(F)c1ccc(CN2C[C@@H]3C(c4ccccc4)C4(c5cccnc5)CC3(C4)[C@H]2c2ccccc2)cc1` (stereo partly specified) gave HT1080 IDH1KD tx 2%, DT40 TDP1 no CPT inconclusive, HT1080-NT tox 2%, IL1B secr inh 7, DT40 TDP1 CPT inconclusive and ALOX12 inh -7%.
CCOc1ccc(CCNC(=O)c2noc(C)c2Cn2nc(C)cc2C)cc1OCC was read as ALOX12 inh 6%.
For Cc1cc(C)cc(N2C(N)=NC(N)=NC2c2cccc(Cl)c2)c1 (stereo unspecified) the results were HT1080 IDH1KD tx inconclusive, DT40 TDP1 no CPT 5.2µM*, HT1080-NT tox inconclusive, IL1B secr inh -54*, DT40 TDP1 CPT inconclusive and ALOX12 inh inconclusive.
`CCCCc1cc(=O)oc2cc(C)cc(O)c12` gave HT1080 IDH1KD tx 0%, DT40 TDP1 no CPT inconclusive, HT1080-NT tox -13%, IL1B secr inh -15, DT40 TDP1 CPT inconclusive and ALOX12 inh -24%.
Nc1c(Cl)cc(-c2csc(NC(CO)c3nc4ccccc4n3CCOCCO)n2)cc1Cl (stereo unspecified) was read as HT1080 IDH1KD tx -24%, DT40 TDP1 no CPT inconclusive, HT1080-NT tox -12%, IL1B secr inh inconclusive, DT40 TDP1 CPT inconclusive and ALOX12 inh -3%.
Screening CCc1noc(C)c1C(=O)Nc1nc(-c2ccc(OC)cc2OC)cs1 returned HT1080 IDH1KD tx -2%, DT40 TDP1 no CPT 16µM*, HT1080-NT tox -17%, IL1B secr inh 12, DT40 TDP1 CPT inconclusive and ALOX12 inh inconclusive.
Screening Cc1cc(-c2ccc(C)c(S(=O)(=O)N(Cc3cccs3)C(C)C)c2)on1 returned DT40 TDP1 no CPT inconclusive, DT40 TDP1 CPT inconclusive and ALOX12 inh -24%.
COc1cccc(-c2ccc(=O)n(CC(=O)N3CCc4ccccc4C3)n2)c1 was read as ALOX12 inh -2%.
O=C(CSc1nnc2n(C3CCCC3)c(=O)c3ccccc3n12)N1CCCCCC1 was read as HT1080 IDH1KD tx -24%, DT40 TDP1 no CPT 23µM*, HT1080-NT tox -20%, IL1B secr inh -10, DT40 TDP1 CPT 21µM* and ALOX12 inh -11%.
For CCn1c(SCC(=O)c2ccc(O)c(O)c2)nnc1-c1ccc(C)cc1 the results were HT1080 IDH1KD tx -14%, DT40 TDP1 no CPT inconclusive, HT1080-NT tox -12%, IL1B secr inh 49, DT40 TDP1 CPT 23µM* and ALOX12 inh inconclusive.
Screening O=C1c2c(-c3ccc(Br)cc3)noc2CCN1Cc1cn(-c2ccc(Cl)cc2)nn1 returned HT1080 IDH1KD tx -26%, DT40 TDP1 no CPT inconclusive, HT1080-NT tox inconclusive, IL1B secr inh -24, DT40 TDP1 CPT inconclusive and ALOX12 inh 86%.
`CCOC(=O)c1cc2c(=O)n3ccccc3nc2n(CCCOC)c1=NC(=O)c1ccncc1` gave HT1080 IDH1KD tx 9%, DT40 TDP1 no CPT -30%, HT1080-NT tox 2%, IL1B secr inh -3, DT40 TDP1 CPT -4% and ALOX12 inh -24%.

From PubChem
